Measured values published in PubChem BioAssay (NCATS).
Results filed as inconclusive are left out. Unmarked numbers belong to inactive results. Activity calls are given as the source filed them. Calls come from the whole dose curve.

Experiment: Confirmatory qHTS for VERO E6 Cytotoxicity Assay: Counterscreen for SARS-CoV-2 CPE Assay (AID 1508605); note: nearly all actives have a fitted effect of over 60% in size; for activity change, negative = cytotoxic: % is set by controls: 0 for no effect and ±100 for the full control effect
Conditions: cell viability luminescence; series mostly up to 20 µM; activity change, negative = cytotoxic: at the top concentration
Potency is the fitted concentration of half-maximal effect.

Row | Compound | activity change, negative = cytotoxic | Potency
1 | c1ccc2c(-c3cnn4cc(-c5ccc(OCCN6CCOCC6)cc5)cnc34)ccnc2c1 | -34.3% [at 10 µM] | 
2 | Cn1cc(-c2ccc(-c3cncc(Cl)c3N3CCC4(CCNC4=O)CC3)cc2)cn1 | -3.74% | 
3 | C/C(=N\NC(=O)c1cccc(S(=O)(=O)N2CCOCC2)c1)c1cc(Cl)ccc1O |  | 1 µM (active)
4 | COCCNCc1ccc(-c2cc3nccc(Oc4ccc(NC(=O)C5(C(=O)Nc6ccc(F)cc6)CC5)cc4F)c3s2)nc1 |  | 5.01 µM (active)
5 | Nc1nc(OC(c2ccc(-c3cccc(F)c3)cc2)C(F)(F)F)cc(-c2ccc(C[C@H](N)C(=O)O)cc2)n1 (stereo partly drawn) | -8.41% | 
6 | O=C1NC(=O)/C(=C\c2ccc(-c3ccc(F)cc3)o2)S1 | -9.25% | 
7 | Nc1nc(Nc2ccc3c(c2)CC[C@@H](N2CCCC2)CC3)nn1-c1cc2c(nn1)-c1ccccc1CCC2 |  | 10 µM (active)
8 | COC(=O)[C@]1(C)CC[C@]2(C)CC[C@]3(C)C4=CC=C5C(=CC(=O)C(O)=C5C)[C@]4(C)CC[C@@]3(C)[C@@H]2C1 |  | 1.01 µM (active)

Experiment: Confirmatory qHTS for activators (rescue) of SARS-CoV-2 Cytopathic Effect (CPE) (AID 1508606); note: nearly all actives have a fitted effect of over 70% in size; for CPE rescue (activation): 0% is about no effect
Conditions: Vero E6 SARS-CoV-2 CPE rescue, viability luminescence; series mostly up to 20 µM; CPE rescue (activation): at the top concentration

Row | Compound | Potency | CPE rescue (activation)
9 | C[C@@H]1C[C@H](N)C[C@H](c2ccncc2NC(=O)c2ccc(F)c(-c3c(F)cccc3F)n2)C1 | 8.91 µM (active) | 
10 | O=C(O)/C=C/c1ccc(-c2ccc(O)c(C34CC5CC(CC(C5)C3)C4)c2)cc1 |  | -8.95%
11 | O=C(O)c1ccc(CCCc2ccc(OCCc3ccc(F)cc3)cc2)o1 |  | 38%
12 | Cc1cc(CN)cc(C)c1NC(=O)c1ccc(-c2cc(Cl)ccc2Cl)o1 | 7.94 µM (active) | 
13 | CN(CCCNC(=O)c1ccc2nc3c(c(Cl)c2c1)CCCC3)Cc1ccccc1 | 7.08 µM (active) | 
14 | Cc1nc(Nc2cnn(C3CCNCC3)c2)nc2c1N(C)C(=O)c1cc3ccccc3cc1N2C | 10 µM (active) | 
15 | CC(C)C[C@H](NC(=O)[C@H](Cc1ccccc1)NC(=O)OCc1ccccc1)C(=O)C=O | 8.91 µM (active) | 
16 | Nc1nc2c(c(N3CC[C@@H](N)C3)n1)CCCc1ccccc1-2 | 10 µM (active) | 
17 | OC1CCC(Oc2cccc3cnc(Nc4ccc5nc[nH]c5c4)nc23)CC1 (stereo not drawn) | 4.47 µM (active) | 
18 | O=S(=O)(c1cccc2ccccc12)n1ccc2ccc(N3CCN4CCCC4C3)cc21 (stereo not drawn) | 11.2 µM (active) | 
19 | CC(=O)O[C@@H]1C[C@H](O)[C@@]23CO[C@H](O)[C@]1(C)C2C[C@@H](O)[C@]1(C)C3C(=O)[C@H](OC(C)=O)[C@@]2(C)[C@H](c3ccoc3)C[C@H]3O[C@]321 (stereo partly drawn) | 1.06 µM (active) | 
20 | Cc1nc2ccc(-n3ncc(C(=O)c4cc5ccccc5[nH]4)c3N)cc2[nH]1 |  | 19.3%
21 | COCCN1CCN(Cc2ccc(-c3n[nH]c4c3C(=O)c3c(NC(=O)NN5CCOCC5)cccc3-4)cc2)CC1 | 2.82 µM (active) | 
22 | COc1ccc2cc(-c3cc(-c4cc(Cl)cc(Cl)c4)nn3C(C)c3ccc(C(=O)NCCC(=O)O)cc3)ccc2c1 (stereo not drawn) |  | 3.92%
23 | C[C@H]1CC[C@@]2(OC1)O[C@H]1CC3[C@@H]4CC[C@@H]5C[C@@H](O[C@@H]6O[C@H](CO)[C@@H](O[C@@H]7O[C@@H](C)[C@H](O)[C@@H](O)[C@H]7O)[C@H](O)[C@H]6O[C@@H]6O[C@H](CO)[C@@H](O)[C@H](O)[C@H]6O)CC[C@]5(C)C4CC[C@]3(C)[C@H]1[C@@H]2C (stereo partly drawn) |  | -13.7% [at 6.64 µM]
24 | CN(C)C(=O)NC1(c2ccccc2)CCN(CCC[C@]2(c3ccc(Cl)c(Cl)c3)CCCN(C(=O)c3ccccc3)C2)CC1 |  | -11.4%
25 | COc1cc2ncnc(Sc3nnc(C)s3)c2cc1OC | 3.98 µM (active) | 
26 | CC(C)c1ccc(NC(=O)C(c2ccccc2)N(C)C(=O)Cc2c[nH]c3ccccc23)cc1 (stereo not drawn) | 3.55 µM (active) | 
27 | COc1cc(N2CCN(C)CC2)ccc1Nc1nccc(-c2cn(C)c3cnccc23)n1 | 8.91 µM (active) | 
28 | CC1(C)CCC(C)(C)c2cc(C#Cc3ccc(C(=O)O)cc3)ccc21 |  | 13.3%
29 | CC(C)(O)CNc1ncc(-c2ccnc(Nc3ccncc3)n2)c(CC2CC2)n1 | 1.12 µM (active) | 
30 | c1ccc(-c2cc(CCC3CCNCC3)c3ccccc3n2)cc1 |  | -9.44%
31 | O=S(=O)(NCC1CC1)c1ccc(Nc2nccc(N3CCCc4cc(O)ccc43)n2)cc1 | 0.794 µM (active) | 
32 | C(=N\Nc1nc(Nc2ccccc2)nc(N2CCOCC2)n1)/c1c[nH]c2ccccc12 | 0.0898 µM (active) | 
33 | Cc1cc(C)cc(-c2cnc3cc(Cl)c(-c4cccc(O)c4)cc3c2OCCCN)c1 |  | -12.7%
34 | CC(=O)O/N=C1\C(=O)N(Cc2cc(Cl)ccc2Cl)c2ccc(Cl)cc21 | 7.94 µM (active) | 
35 | COc1ccc(S(=O)(=O)N(CCO)c2ccccc2CN(C)C/C=C/c2ccc(Cl)cc2)cc1 | 10 µM (active) | 
36 | COc1ccc(CNC(=O)Nc2ncc([N+](=O)[O-])s2)cc1 | 7.94 µM (active) | 
37 | Cn1c(NC[C@@H](N)Cc2ccccc2)nc(-c2ccncc2)c(-c2ccc3ccccc3c2)c1=O | 6.31 µM (active) | 
38 | C/C=C(\C)C(=O)O[C@H]1C=C(CO)C(=O)[C@H](OC(C)=O)[C@H]1C(C)C |  | 24.3% [at 13.4 µM]
